# Source: PubChem BioAssay (NMMLSC)
# LAP4-GFP MLPCN: yeast TOR pathway LAP4-GFP modulation. S. cerevisiae LAP4-GFP multiplex, flow cytometry GFP, 3 h; median GFP as percent of DMSO wells. GFP response vs DMSO, % at 10 µM. 320,000 compounds, 0.34% hits;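 active = GFP response vs DMSO above a set limit, about the screen mean plus 3 SD, cut at about 150% in these data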
# AGP1 TOR yeast: alters AGP1-GFP fluorescence in TOR pathway yeast screen; S. cerevisiae AGP1-GFP multiplex flow cytometry, 3 h; GFP as percent of DMSO wells; GFP response vs DMSO, % at 10 µM; 320,000 compounds, 0.02% hits; AID 2066;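 active = GFP response relative to DMSO above a set limit, near screen average plus 3 SD, cut at about 150% in these data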;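 also: median GFP channel fluorescence of the gated AGP1 strain per well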
# CIT2 TOR yeast: alters CIT2-GFP fluorescence in TOR pathway yeast screen; S. cerevisiae CIT2-GFP strain, flow cytometry, 3 h; 100 means same as DMSO wells; GFP response vs DMSO, % at 10 µM; 320,000 compounds, 0.065% hits;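 active = GFP response relative to DMSO above a set limit, near the screen mean plus 3 SD, cut at about 150% in these data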;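 also: ratio of well median GFP fluorescence to mean of DMSO wells on the plate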
# RPL19A TOR yeast: yeast TOR pathway RPL19A-GFP modulation. percent response vs DMSO, % at 10 µM. 330,000 compounds, 0.3% hits. S. cerevisiae RPL19A-GFP strain, flow cytometry, 3 h; stronger effect = lower value;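 active = percent response vs DMSO below 50%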;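 also: median channel GFP fluorescence of the barcoded RPL19A-GFP strain; ratio of sample median GFP to plate DMSO average so 100% = DMSO; lower means less RPL19A-GFP as with rapamycin TOR inhibition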
# MEP2-GFP yeast: alters MEP2-GFP fluorescence in TOR pathway yeast screen. S. cerevisiae MEP2-GFP strain, flow cytometry GFP, 3 h; 100% = DMSO control level. GFP response vs DMSO, % at 10 µM. 330,000 compounds, 0.51% hits;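 active = GFP response versus DMSO above a set limit, roughly screen mean plus 3 SD, cut at about 180% in these data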;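 also: median GFP fluorescence of the barcode-gated MEP2-GFP cells per well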
# LAP4-GFP pick2: yeast LAP4-GFP modulation, second cherry pick; shares compounds with LAP4-GFP MLPCN; S. cerevisiae LAP4-GFP strain, flow cytometry GFP, 3 h; GFP response vs DMSO, % at 10 µM; 590 compounds, 20% hits;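 active = GFP signal as percent of the solvent control above about 150%, meaning raised reporter expression, limit read from the data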;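 also: ratio of well median GFP fluorescence to plate DMSO mean so 100% = DMSO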
# MEP2-GFP pick2: yeast MEP2-GFP modulation, second cherry pick | shares compounds with LAP4-GFP MLPCN | S. cerevisiae MEP2-GFP strain, flow cytometry GFP, 3 h | GFP response vs DMSO, % at 10 µM | 590 compounds, 10% hits;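 active = GFP signal above 150% of the solvent control wells, that is a rise of more than half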;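 also: median channel GFP fluorescence of all gated yeast cells per well; ratio of median GFP to plate DMSO average so 100% = DMSO level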
# RPL19A GFP CP2: reconfirmed modulator of RPL19A-GFP TOR reporter in yeast; S. cerevisiae RPL19A-GFP strain, flow cytometry GFP, 3 h; stronger effect = lower value; 100% means same as DMSO wells; shares compounds with LAP4-GFP MLPCN; 590 compounds, 3% hits; GFP response vs DMSO, % at 10 µM;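 active = under 65% GFP response relative to DMSO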;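 also: median GFP channel fluorescence per well over the all cells gate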
# CIT2 GFP CP2: second confirmation of modulators of TOR reporter CIT2-GFP in yeast | 590 compounds, 8% hits | AID 2624 | GFP response vs DMSO, % at 10 µM | shares compounds with LAP4-GFP MLPCN | S. cerevisiae CIT2-GFP strain, flow cytometry GFP, 3 h; DMSO control wells read 100%;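 active = GFP response vs DMSO above about 150%, limit read from the data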;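 also: median green fluorescence per well over all gated yeast cells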
# AGP1-GFP pick2: reconfirmed modulator of AGP1-GFP TOR reporter in yeast; percent response vs DMSO, % at 10 µM; 590 tested, under 10 active; S. cerevisiae AGP1-GFP strain, flow cytometry GFP, 3 h; shares compounds with LAP4-GFP MLPCN; AID 2643;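 active = over 150 percent of DMSO response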;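 also: median GFP channel fluorescence over all cells without mother daughter split; sample median GFP divided by mean DMSO control so 100% equals DMSO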
# s288c autofluor: yeast s288c autofluorescence artifact, counter-screen; shares compounds with LAP4-GFP MLPCN; S. cerevisiae s288c, 520 nm autofluorescence, flow cytometry, 3 h; stronger effect = higher value; zero means same as solvent-only cells; fluorescence change (kMESF span) at 33 µM; 610 tested, under 10 active;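 active = fluorescence span over the dose series, or activity score, above about 33, limit read from the data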
# Yeast autofl DR: TOR screen hit shows autofluorescence in yeast s288c. shares compounds with LAP4-GFP MLPCN. S. cerevisiae s288c parental, compound autofluorescence, flow cytometry, 3 h. fluorescence change (span) at 33 µM. 110 tested, under 10 active;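 active = fluorescence change span, or the activity score built from it, above 25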
# TORC1 bypass gr: stops wildtype yeast growth while TORC1 bypass cells still grow; shares compounds with LAP4-GFP MLPCN; S. cerevisiae BY4741 spot growth rating, 48-72 h; stronger effect = lower value; growth rating (0-3) at 30 µM; 120 tested, under 10 active;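 active = growth rating at most 1 for wild type yeast while the TORC1 bypass strain still grows fully, rated 3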
# * marks the source's active call; other numbers are inactive results; x = no result given; [ ] = another dose, or the depositor's remark. Most compounds without a hit are left out; they make up all but 0.92% or so of the library.
SMILES,LAP4-GFP MLPCN,AGP1 TOR yeast,CIT2 TOR yeast,RPL19A TOR yeast,MEP2-GFP yeast,LAP4-GFP pick2,MEP2-GFP pick2,RPL19A GFP CP2,CIT2 GFP CP2,AGP1-GFP pick2,s288c autofluor,others
COCCNC(=O)/C(C#N)=C/c1c(N2CCCCCC2)nc2ccccn2c1=O,85.0,84.5,90.9,94.2,85.9,x,x,x,x,x,x,
Cc1ccc(OCC(=O)NCCCNC(=O)c2ccccn2)cc1,102.1,95.4,103.2,106.6,110.8,x,x,x,x,x,x,
COc1ccc(C2=CC3=C(Br)C(=O)C(C)(O)C(=O)C3=CO2)cc1 (stereo not given),97.8,13.5,56.9,41.5*,116.8,125.2,150.2*,33.8*,159.9*,24.0,3.24,
CC(C)(C)OC(=O)C[C@@H]1C/C=C\C[C@H](CC(=O)NCCO)C(=O)NC[C@H](c2ccccc2)OC1=O,101.1,96.0,92.7,94.8,103.0,x,x,x,x,x,x,
O=C(COC(=O)c1ccc2ccccc2c1)Nc1ncc(C(F)(F)F)cc1Cl,93.4,91.0,93.2,100.4,99.6,x,x,x,x,x,x,
O=C(Nc1ccc(N2CCOCC2)cc1)C1CCN(S(=O)(=O)c2ccc3c(c2)OCCO3)CC1,254.2*[may fluoresce green],124.2,231.0*[may fluoresce green],123.4,340.5*[may fluoresce green],106.7,103.2,101.7,98.4,100.6,0.1,
CCCCS(=O)(=O)/C=C\C1C2C=CC(C2)C1S(=O)(=O)CCCC (stereo not given),114.6,x,113.7,105.7,108.0,x,x,x,x,x,x,
Nc1cc(Nc2cccc(F)c2)nc(NCc2ccccc2)n1,x,x,x,x,x,x,x,x,x,x,x,Yeast autofl DR=0.42;TORC1 bypass gr=3
COc1ccc(C2C3=C(CC(C)(C)CC3=O)N(CC(=O)O)C3=C2C(=O)CC(C)(C)C3)cc1OC,94.5,105.2,110.7,96.4,100.9,x,x,x,x,x,x,
O=C(Nc1ccccc1)C(Cl)C(=O)c1ccccc1 (stereo not given),129.6,86.5,92.5,101.2,97.2,120.2,113.5,105.3,125.2,106.8,x,
CN(C)S(=O)(=O)c1cccc(NC(=S)NNC(=O)c2cc3ccccc3cc2O)c1,99.6,103.7,106.6,97.0,97.1,x,x,x,x,x,x,
NS(=O)(=O)c1ccc(CCNC(=O)C(=O)c2cn(CC(=O)N3CCOCC3)c3ccccc23)cc1,104.3,109.2,171.3*,98.9,113.2,102.9,101.5,99.2,106.3,99.4,x,
O=C(Oc1c(Cl)cc(Cl)c2cccnc12)c1ccco1,230.4*,85.1,71.0,95.3,107.8,x,x,x,x,x,1.31,Yeast autofl DR=0.26;TORC1 bypass gr=0
O=C(c1ccccn1)c1conc1C(=O)c1ccc(Br)cc1,331.4*,102.5,192.0*,112.3,281.4*,x,x,x,x,x,2.42,
COc1cc([N+](=O)[O-])ccc1NC(=O)CCCOc1cc(C)ccc1C,96.5,97.4,98.1,103.9,108.8,x,x,x,x,x,x,
COc1ccc(/C=C2\N=C(C)OC2=O)cc1[N+](=O)[O-],161.4*,87.0,90.7,98.2,88.8,134.6,109.8,102.3,100.7,99.3,x,
C=CCn1c(C)c(/C=C/c2cc[n+](C)cc2)c2ccccc21,171.2*,117.1,240.9*,129.2,285.5*,x,x,x,x,x,5.14,
Cc1cc(Nc2cccc(F)c2)nc(NCc2ccccc2)n1,82.6,91.7,90.0,108.5,99.8,x,x,x,x,x,x,
O=C(Nc1cccc(S(=O)(=O)N2CCCCC2)c1)C1CCCN1S(=O)(=O)c1ccccc1F (stereo not given),110.2,109.7,110.0,112.0,108.8,x,x,x,x,x,x,
CCC(=O)Nc1ccc(C(=O)COC(=O)c2nc3nccc(C)n3n2)cc1,110.7,105.1,99.8,102.7,99.5,x,x,x,x,x,x,
Cc1[nH][nH]c(=O)c1C(c1ccc(-c2ccc(Cl)c(Cl)c2)o1)c1c(C)[nH][nH]c1=O,217.2*,85.0,102.3,93.8,96.0,x,x,x,x,x,-1.43,
O=C1C(Cl)=C(N2CCCCCC2)C(=O)N1c1ccccc1Cl,91.2,94.5,95.5,104.2,103.8,x,x,x,x,x,x,
O=S(=O)(c1ccccc1)N1N=C(c2cccs2)CC1c1cccc(O)c1 (stereo not given),99.1,108.5,156.7*,107.9,127.8,99.2,96.1,98.9,107.1,100.7,x,
COc1ccccc1CNC(=O)CCNS(=O)(=O)c1ccc2[nH]c(=O)oc2c1,103.4,101.2,101.7,100.8,106.1,x,x,x,x,x,x,
COC(=O)CCC(=O)OC1(C)C(=O)C2=COC(c3ccc(OC)cc3)=CC2=C(Br)C1=O (stereo not given),126.9,18.0,49.2,38.8*,79.3,151.3*,129.3,71.9,108.5,43.1,2.21,
SMILES,LAP4-GFP MLPCN,AGP1 TOR yeast,CIT2 TOR yeast,RPL19A TOR yeast,MEP2-GFP yeast,LAP4-GFP pick2,MEP2-GFP pick2,RPL19A GFP CP2,CIT2 GFP CP2,AGP1-GFP pick2,s288c autofluor,others
O=C(CS(=O)(=O)c1ccc(Cl)cc1)Nc1nnc(-c2cccs2)o1,97.0,98.4,99.4,98.7,100.8,x,x,x,x,x,x,
COc1cccc(C(=O)CSc2nccn2C)c1,83.2,94.5,95.8,96.4,99.1,x,x,x,x,x,x,
O=C(CSC1=NS(=O)(=O)c2ccccc21)Nc1ccccc1,115.6,64.9,67.6,59.2,90.4,113.2,124.0,61.6*,115.4,71.6,0.5,
Cc1ccc(-n2ncc3c2CC(C)(C)CC3NC(=O)C2CCOCC2)cc1 (stereo not given),108.8,110.0,109.6,105.7,118.8,x,x,x,x,x,x,
Cc1cc(C)c(OCC(=O)Nc2nc(-c3ccccn3)cs2)c(C)c1,152.5*,74.9,78.1,88.5,83.5,x,x,x,x,x,0.3,
CCN(CC(=O)Nc1cc(S(=O)(=O)N2CCOCC2)ccc1Cl)Cc1ccccc1,670.3*,229.4*,753.9*,214.6,790.4*,96.2,92.6,99.3,102.9,97.1,-0.1,
CC1CN(Cc2ccccc2)C(C)CC1O (stereo not given),91.5,93.4,93.7,100.1,95.3,x,x,x,x,x,x,
